Reference: the supplement of paper PMC10127200
Structures can show the parent of a compound that is named as a salt.

What was measured:
Experiment in all cases: Euclidean distance of Cell Painting phenotypic profile (signed KS, 77 features) to DMSO centroid (dimensionless distance); 5 or 10 uM (library dependent); higher = stronger phenotypic change vs DMSO (phenoactivity)
Conditions in all cases: 48 h
786-O = tested on: 786-O
Summary of the method: (§1)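 Phenoactivity is computed as Euclidean distance to the median vehicle profile. The profiles, drawn from 77 Harmony features scored as signed Kolmogorov-Smirnov statistics versus same-plate vehicle wells, were corrected for plate position, correlation-weighted and replicate-averaged at the top dose. Stained cells were imaged confocally at 20X (9 fields/well) after 48 h with library compounds at 10 or 5 uM, 0.1% DMSO final, in five cancer lines and a healthy fibroblast line.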

A549 = tested on: A549
Summary of the method: as §1

DU145 = tested on: DU145
Summary of the method: as §1

FB = tested on: FB
Summary of the method: as §1

HEPG2 = tested on: HEPG2
Summary of the method: as §1

OVCAR4 = tested on: OVCAR4
Summary of the method: as §1

| SMILES | Euclidean distance (786-O) | Euclidean distance (A549) | Euclidean distance (DU145) | Euclidean distance (FB) | Euclidean distance (HEPG2) | Euclidean distance (OVCAR4) |
| --- | --- | --- | --- | --- | --- | --- |
| CCN(CC)CCCC(C)Nc1nc(C)cc(Nc2ccc3nc(C)cc(N)c3c2)n1 (centres undefined) | 0.637 | 0.976 | 0.753 | 0.932 | 2.01 | 1.16 |
| C[C@H](O)C(=O)Nc1c(I)c(C(=O)NC(CO)CO)c(I)c(C(=O)NC(CO)CO)c1I [Iopamidol] | 0.656 | 0.571 | 0.699 | 1.06 | 0.734 | 1.33 |
| CCOc1ccc(NC(C)=O)cc1 [Phenacetin] | 1.38 | 0.916 | 1.56 | 0.94 | 0.469 | 1.83 |
| CCN(CC)C(=O)[C@@]1(c2ccccc2)C[C@H]1CN [Levomilnacipran Hydrochloride] | 0.986 | 0.786 | 1.17 | 1.23 | 0.649 | 0.997 |
| CCCS(=O)(=O)Nc1ccc(F)c(C(=O)c2c[nH]c3ncc(-c4ccc(Cl)cc4)cc23)c1F [Vemurafenib (PLX4032. RG7204)] | 1.14 | 1.53 | 1.68 | 1.23 | 2.32 | 1.06 |
| O=C(Nc1ccccc1)c1cc([N+](=O)[O-])ccc1Cl | 0.848 | 0.897 | 0.645 | 1.15 | 0.832 | 1.2 |
| CCCCOc1cc(C(=O)NCCN(CC)CC)c2ccccc2n1 [Cinchocaine] | 0.885 | 1.28 | 0.93 | 1.03 | 1.47 | 1.21 |
| C=C1/C(=C\C=C2/CCC[C@]3(C)[C@@H]([C@H](C)CCCC(C)C)CC[C@@H]23)C[C@@H](O)C[C@@H]1O [Alfacalcidol] | 2.68 | 1.49 | 6.28 | 1.73 | 0.811 | 1.5 |
| Cc1ccccc1C(C(=O)NC1CCCCC1)N(C(=O)Cn1ccnc1C)c1cccc(F)c1 (centres undefined) | 1.02 | 1.06 | 1.01 | 1.52 | 0.839 | 1.59 |
| Cn1c(=O)n(-c2ccc(C(C)(C)C#N)cc2)c2c3cc(-c4cnc5ccccc5c4)ccc3ncc21 [BEZ235 (NVP-BEZ235. Dactolisib)] | 3.77 | 3.79 | 1.66 | 2.82 | 0.961 | 4.78 |
| NCC(=O)Nc1ccc(-n2nc(C(F)(F)F)cc2-c2ccc3c(ccc4ccccc43)c2)cc1 | 1.57 | 1.4 | 0.783 | 1.33 | 1.34 | 1.38 |
| CCC(=O)O[C@@H](O[P@](=O)(CCCCc1ccccc1)CC(=O)N1C[C@H](C2CCCCC2)C[C@H]1C(=O)O)C(C)C [Fosinopril Sodium] | 1.19 | 0.719 | 1.62 | 0.746 | 0.444 | 1.23 |
| CCc1ccc(/C=C2/SC(=S)NC2=O)cc1 | 0.453 | 0.809 | 1.03 | 1.15 | 0.771 | 0.723 |
| Oc1ccc(OC2CCCCO2)cc1 (centres undefined) [Deoxyarbutin] | 1.11 | 0.699 | 1.16 | 1.24 | 1.02 | 1.45 |
| COC(=O)C1=CO[C@@H](O[C@@H]2O[C@H](CO)[C@@H](O)[C@H](O)[C@H]2O)[C@@H]2[C@@H](C)[C@@H](O)C[C@H]12 [Loganin] | 0.879 | 0.804 | 1.02 | 0.781 | 0.691 | 0.971 |
| CO[C@@H]1[C@@H](O[C@@H]2O[C@H](C)[C@@H](O[C@H]3C[C@@](C)(O)[C@@H](O)[C@H](C)O3)[C@H](N(C)C)[C@H]2O)[C@@H](CC=O)C[C@@H](C)[C@@H](O[C@H]2CC[C@H](N(C)C)[C@@H](C)O2)/C=C/C=C/C[C@@H](C)OC(=O)C[C@H]1OC(C)=O [Acetylspiramycin (ASPM)] | 0.993 | 1.5 | 2.15 | 1.66 | 1.45 | 1.73 |
| CN(C)CCC(c1ccc(Br)cc1)c1ccccn1 (centres undefined) [Brompheniramine hydrogen maleate] | 1.21 | 0.63 | 1.13 | 1.18 | 0.5 | 1.36 |
| CC(C)(CO)[C@@H](O)C(=O)NCCC(=O)NCCSSCCNC(=O)CCNC(=O)[C@H](O)C(C)(C)CO [D-Pantethine] | 1.1 | 1.2 | 0.679 | 1 | 0.969 | 1.35 |
| Nc1ccc(-c2ccc3ncc4ccc(=O)n(-c5cccc(C(F)(F)F)c5)c4c3c2)cn1 [Torin 2] | 5.09 | 3.59 | 1.08 | 1.45 | 1.26 | 2.88 |
| CCC(=O)O[C@]1(C(=O)SCF)[C@H](C)C[C@H]2[C@@H]3C[C@H](F)C4=CC(=O)C=C[C@]4(C)[C@@]3(F)[C@@H](O)C[C@@]21C [Fluticasone propionate] | 1.77 | 2.26 | 2.6 | 1.83 | 0.813 | 1.61 |
| CN1CCN(c2c(F)cc3c(=O)c(C(=O)O)cn4c3c2OCN4C)CC1 [Marbofloxacin] | 0.878 | 0.762 | 0.494 | 1.1 | 1.53 | 0.752 |
| CCn1c2ccccc2c2cc(Nc3ccnc(NCCCN4CCOCC4)n3)ccc21 | 3.23 | 2.84 | 1.12 | 2.94 | 2.27 | 1.98 |
| C=C1CC[C@@H]2[C@](C)(CO)[C@H](O)CC[C@@]2(C)[C@H]1C/C=C1\C=COC1=O [Dehydroandrographolide] | 1 | 0.867 | 0.554 | 0.87 | 0.517 | 1.29 |
| CC(=O)O[C@H]1C[C@@]2(C)[C@@H](C[C@@H](O)[C@H]3[C@@]4(C)CC[C@@H](O)[C@@H](C)[C@@H]4CC[C@@]32C)/C1=C(\CCC=C(C)C)C(=O)O [Fusidine] | 0.63 | 0.807 | 0.822 | 0.84 | 0.634 | 1.3 |
| CC(=O)OCC(COC(C)=O)OC(C)=O [Triacetin] | 1.28 | 0.762 | 1.03 | 1.11 | 1.02 | 0.787 |

| SMILES | Euclidean distance (786-O) | Euclidean distance (A549) | Euclidean distance (DU145) | Euclidean distance (FB) | Euclidean distance (HEPG2) | Euclidean distance (OVCAR4) |
| --- | --- | --- | --- | --- | --- | --- |
| CC(=O)OCC(=O)NCCCOc1cccc(CN2CCCCC2)c1 [Roxatidine Acetate HCl] | 1.32 | 0.853 | 0.769 | 0.72 | 0.711 | 0.763 |
| COC(=O)c1ccccc1O [Methyl salicylate] | 0.625 | 0.514 | 0.585 | 0.713 | 0.768 | 0.636 |
| O=C(Cn1ccnc1[N+](=O)[O-])NCc1ccccc1 [Benznidazole] | 1.16 | 1.1 | 1.58 | 1.03 | 0.581 | 1.14 |
| CSc1ccc(C(=O)/C=C/c2cc(C)c(OC(C)(C)C(=O)O)c(C)c2)cc1 [Elafibranor] | 1.24 | 1.28 | 0.801 | 1.43 | 0.747 | 0.978 |
| COc1ccc2[nH]cc(CCNC(C)=O)c2c1 [Melatonin] | 0.969 | 0.391 | 0.808 | 0.749 | 0.681 | 0.982 |
| NCCCCCNCC12CC3CC(CC(C3)C1)C2 [IEM 1754 dihydrobroMide] | 0.936 | 0.504 | 0.662 | 0.973 | 2.44 | 0.664 |
| CC(NC(=O)c1ccccc1/N=C/c1c(O)ccc2ccccc12)c1ccccc1 (centres undefined) [Sirtinol] | 0.539 | 0.747 | 0.686 | 0.99 | 2.2 | 0.857 |
| CC(=O)c1cc([N+](=O)[O-])c(Sc2ccc(F)cc2F)s1 | 0.453 | 0.953 | 0.697 | 0.781 | 2.06 | 1.97 |
| C[C@@H]1CCO[C@H]2Cn3cc(C(=O)NCc4ccc(F)cc4F)c(=O)c(O)c3C(=O)N12 | 1.38 | 1.81 | 1.15 | 1 | 1.37 | 1.79 |
| CCCNC(C)C(=O)Nc1ccccc1C (centres undefined) [Prilocaine] | 1.25 | 0.85 | 0.708 | 1.93 | 0.648 | 0.974 |
| COC1=CC(c2cc3ccccc3[nH]2)=N/C1=C\c1[nH]c(C)cc1C [Obatoclax Mesylate (GX15-070)] | 4.8 | 4.59 | 2.78 | 4.82 | 3.8 | 3.71 |
| N#CC1(c2ccc(NC(=O)c3cccnc3NCc3ccncc3)cc2)CCCC1 [Apatinib] | 0.955 | 1.12 | 0.92 | 2.3 | 1.34 | 0.799 |
| Clc1ccc(CSC(Cn2ccnc2)c2ccc(Cl)cc2Cl)cc1 (centres undefined) [Sulconazole Nitrate] | 1.3 | 1.23 | 1.07 | 0.983 | 1.1 | 1.31 |
| Clc1ccc(C(Cn2ccnc2)OCc2c(Cl)cccc2Cl)c(Cl)c1 (centres undefined) [Isoconazole nitrate] | 1.02 | 0.91 | 1.26 | 0.868 | 0.714 | 1.04 |
| COc1cc(Br)c(Nc2nc(-c3c(C)nc4ncccn34)cs2)c(Br)c1 | 3.62 | 2.67 | 2.18 | 2.66 | 4.16 | 1.63 |
| CN(Cc1cnc2nc(N)nc(N)c2n1)c1ccc(C(=O)N[C@@H](CCC(=O)O)C(=O)O)cc1 [Methotrexate] | 1.77 | 3.08 | 1.05 | 0.72 | 1.55 | 2.57 |
| CN1C(=O)/C(=C2/C(=O)Nc3ccccc32)c2ccccc21 [Meisoindigo] | 1.94 | 2.33 | 0.82 | 2.24 | 1.8 | 1.35 |
| O=c1ccc2cc3ccoc3cc2o1 [Psoralen] | 1.35 | 0.643 | 0.873 | 1.16 | 1.17 | 1.04 |
| COc1ccc2c(c1)c(CC(=O)N1CCOCC1)c(C)n2C(=O)c1ccc(Cl)cc1 | 0.785 | 0.772 | 0.859 | 0.741 | 0.95 | 0.74 |
| C[C@@H](O)[C@H]1C(=O)N2C(C(=O)O)=C(SCCNC=N)C[C@H]12 [Imipenem] | 0.957 | 1.45 | 0.986 | 0.737 | 0.883 | 0.789 |
| Cc1cc(C(=O)NOCCO)c(Nc2ccc(I)cc2F)n(C)c1=O | 2.89 | 2.95 | 2.82 | 4.35 | 1.48 | 1.72 |
| N#Cc1ccc([C@H]2CCc3cncn32)c(F)c1 [Osilodrostat (LCI699)] | 1.39 | 1.28 | 1.56 | 1.68 | 0.588 | 1.57 |
| COCCNCc1ccc(-c2cc3nccc(Oc4ccc(NC(=O)C5(C(=O)Nc6ccc(F)cc6)CC5)cc4F)c3s2)nc1 [Sitravatinib (MGCD516)] | 5.08 | 4.94 | 5.04 | 5.24 | 4.74 | 4.64 |
| CC(C)(C)NS(=O)(=O)c1cncc(-c2cc(F)c3nc(N)nn3c2)c1 | 0.676 | 0.836 | 1.2 | 1.61 | 0.94 | 1.09 |
